The values that follow come from PubChem BioAssay.

Where “and” joins values, the source holds several entries; their conditions need not be identical. Equal values may be shown once. Calls of active or inactive are those of the source.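 Rule for the calls: active = compounds whose cell count with miR-34 switched on is under 0.7 times the count with it off; inactive = the rest.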

The first experiment can be described thus: sensitizers of A549 cells to miR-34 induction, primary screen, imaging, A549 dox-inducible miR-34, nuclei and caspase counts (AID 1347080). Note: test concentration not given here. Conditions: A549 miR-34 inducible, Hoechst nuclei count, 48 h; stronger effect = lower value; cell number ratio, induced over uninduced.
As to `CC(=O)Nc1cccc(-c2nn(CC(=O)Nc3cnn(C)n3)c3ccccc23)c1`, the fold change was 0.885 (inactive).
On the same count and under the same terms, under `Cc1cc(NC(=O)Cn2ncc3cc(-c4ccc(F)c(F)c4)ccc32)n(C)n1` stands 0.877 (inactive).
For the molecule `O=C(O)CCC(=O)Nc1ccc(Br)cn1`, the fold change is 0.858 (inactive).
Still for that read-out and setting: in the case of `CC(C)SC1OC(CO)C(O)C(O)C1O` (stereo not given) it was 0.887 (inactive); in that of `COC1C=CO[C@@]2(C)Oc3c(C)c(O)c4c(O)c(c(C=NN5CCN(C6CCCC6)CC5)c(O)c4c3C2=O)NC(=O)C(C)=CC=CC(C)C(O)C(C)C(O)C(C)C(OC(C)=O)C1C` (stereo not given in full), 1.26 (inactive) and 0.937 (inactive); in that of `Cc1nsc(NC(=O)N[C@@H]2CCCC[C@H]2c2ccccc2)n1`, 0.821 (inactive).
Same read-out and setting: under `O=C(c1ccnc(Cl)c1)N1CCc2[nH]nc(C3CCC3)c2C1` stands 0.923 (inactive); under `Cc1cc(C)nc(-c2cnn(CC(=O)Nc3cnn(C)n3)c2)n1`, 0.881 (inactive).
With `O=C(O)c1ccc(-c2ccccc2[N+](=O)[O-])o1`, the fold change was 0.891 (inactive).
Take `O=C(NCC(c1ccccc1)c1ccccc1)Nc1nncs1`: the fold change was 0.844 (inactive).
On the same count and under the same terms, in the case of `O=C1NCC(=O)N2CCCC12` (stereo not given) it was 0.892 (inactive).
In the case of `CCc1nc(NC(=O)NCCc2nc(-c3ccc(C)cc3)no2)nn1C`, the fold change is 0.835 (inactive).
Same read-out and setting: under `CC1(C)CC(=O)c2c(N)ncnc2C1` stands 0.894 (inactive).
Take `Cc1nsc(NC(=O)N2CCCCC2c2nc(C(C)C)no2)n1` (stereo not given): the fold change was 0.906 (inactive).
Still for that read-out and setting: in the case of `O=C(Cn1nc(Cc2ccccc2)c2ccccc2c1=O)NCCc1ccco1` it was 0.937 (inactive).
Still for that read-out and setting: under `COc1ccccc1C(=O)N1CCC(n2cc(-c3ccccn3)nn2)CC1` stands 0.917 (inactive); under `NS(=O)(=O)c1ccc(F)cc1`, 0.896 (inactive); under `O=C(Nc1n[nH]c(-c2ccco2)n1)N1CCc2ccccc2C1`, 0.896 (inactive).
Same read-out and setting: under `Cc1csc(CNC(=O)Cc2csc(-c3ccccc3)n2)n1` stands 0.931 (inactive); under `O=C(NCc1ccccn1)c1ccc(Oc2ccccc2)cc1`, 0.933 (inactive).
For `COc1cccc2c(=O)n(Cc3ccc4ncccc4c3)cnc12`, the fold change was 0.883 (inactive).
As for `CCNC(=O)c1cccnc1N1CCN(c2ccc(Cl)cc2)CC1`, the fold change is 0.873 (inactive).
Regarding `CN=C(NC)NCc1ccccc1`, the fold change is 0.917 (inactive).
`Cc1nsc(NC(=O)NC2Cc3ccccc3C2)n1`: the fold change was 0.755 (inactive).
Same read-out and setting: under `Cc1c(Br)c(=O)oc2c(Br)c(O)ccc12` stands 0.86 (inactive); under `CCc1noc(Cn2cnc3sc4c(c3c2=O)CCC(C)C4)n1` (stereo not given), 0.911 (inactive).
For `O=c1c2nccnc2ncn1Cc1ccc2nsnc2c1`, the fold change is 0.878 (inactive).
The same measure, in the same setting: in the case of `O=c1ccn2c(n1)OC1C(O)C(CO)OC12` (stereo not given) it was 0.869 (inactive); in that of `NCC1OC(OC2C(CO)OC(OC3C(O)C(N)CC(N)C3OC3OC(CO)C(O)C(O)C3N)C2O)C(N)C(O)C1O` (stereo not given), 0.908 (inactive).
Same read-out and setting: in the case of `CCn1ncc(NC(=O)Cn2nc(C)c(-c3ccc(-n4cccn4)cc3)c2C)n1` it was 0.87 (inactive); in that of `O=S(=O)(Nc1cc(-c2cccs2)nn1-c1ccc(F)cc1)c1cccc(F)c1`, 0.903 (inactive); in that of `CN1CCC(CN(C)Cc2ccc(-c3nc(-c4ccncc4)cc(=O)[nH]3)cc2)CC1`, 0.939 (inactive).
For the molecule `CSc1ccccc1C(=O)N1CCc2[nH]nc(COc3ccccc3)c2C1`, the fold change is 0.941 (inactive).
Consider `c1ccc2c(c1)OCC(CNc1ncnc3nc[nH]c13)O2` (stereo not given), for which the fold change is 0.786 (inactive).
For `O=C(Nc1c[nH]c2ccccc12)c1cccnc1`, the fold change is 0.884 (inactive).
On the same count and under the same terms, under `CCn1ncc2[nH]c(-c3cnn(C)c3-c3ccccc3)nc21` stands 0.88 (inactive); under `Cc1cc(-c2cnn(CC(=O)Nc3ccnn3Cc3ccccc3)c2)nc(N)n1`, 0.926 (inactive); under `Cc1cccc(C)c1OCC(=O)O`, 0.919 (inactive).
Take `Cc1cc(=O)oc2cc(OC3OC(CO)C(O)C(O)C3O)ccc12` (stereo not given): the fold change is 0.875 (inactive).
On to `O=C1CN(c2ncnc3nc[nH]c23)CCN1Cc1cccc(F)c1`, for which the fold change is 0.802 (inactive).

The experiment is the same for the next values; noted with them: A549 miR-34 inducible, Hoechst nuclei count, 48 h; measured here: relative caspase fold change +Dox/-Dox.
Consider `CC(=O)Nc1cccc(-c2nn(CC(=O)Nc3cnn(C)n3)c3ccccc23)c1`, for which the fold change turned out to be 1.89.
Same read-out and setting: in the case of `Cc1cc(NC(=O)Cn2ncc3cc(-c4ccc(F)c(F)c4)ccc32)n(C)n1` it was 0.515; in that of `O=C(O)CCC(=O)Nc1ccc(Br)cn1`, 0.548; in that of `CC(C)SC1OC(CO)C(O)C(O)C1O` (stereo not given), 0.478.
As to `COC1C=CO[C@@]2(C)Oc3c(C)c(O)c4c(O)c(c(C=NN5CCN(C6CCCC6)CC5)c(O)c4c3C2=O)NC(=O)C(C)=CC=CC(C)C(O)C(C)C(O)C(C)C(OC(C)=O)C1C` (stereo not given in full), the fold change is 1.41 and 0.74.
Turning to `Cc1nsc(NC(=O)N[C@@H]2CCCC[C@H]2c2ccccc2)n1`, the fold change was 1.15.
Consider `O=C(c1ccnc(Cl)c1)N1CCc2[nH]nc(C3CCC3)c2C1`, for which the fold change turned out to be 0.638.
For the molecule `Cc1cc(C)nc(-c2cnn(CC(=O)Nc3cnn(C)n3)c2)n1`, the fold change was 1.67.
With `O=C(O)c1ccc(-c2ccccc2[N+](=O)[O-])o1`, the fold change turned out to be 0.452.
Regarding `O=C(NCC(c1ccccc1)c1ccccc1)Nc1nncs1`, the fold change came out at 1.57.
Turning to `O=C1NCC(=O)N2CCCC12` (stereo not given), the fold change was found to be 0.892.
The same measure, in the same setting: under `CCc1nc(NC(=O)NCCc2nc(-c3ccc(C)cc3)no2)nn1C` stands 1.88; under `CC1(C)CC(=O)c2c(N)ncnc2C1`, 0.392; under `Cc1nsc(NC(=O)N2CCCCC2c2nc(C(C)C)no2)n1` (stereo not given), 1.98.
For `O=C(Cn1nc(Cc2ccccc2)c2ccccc2c1=O)NCCc1ccco1`, the fold change was found to be 0.881.
Same read-out and setting: under `COc1ccccc1C(=O)N1CCC(n2cc(-c3ccccn3)nn2)CC1` stands 1.29; under `NS(=O)(=O)c1ccc(F)cc1`, 0.251.
The same measure, in the same setting: under `O=C(Nc1n[nH]c(-c2ccco2)n1)N1CCc2ccccc2C1` stands 0.879.
Consider `Cc1csc(CNC(=O)Cc2csc(-c3ccccc3)n2)n1`, for which the fold change amounted to 1.12.
Take `O=C(NCc1ccccn1)c1ccc(Oc2ccccc2)cc1`: the fold change turned out to be 0.296.
Still for that read-out and setting: in the case of `COc1cccc2c(=O)n(Cc3ccc4ncccc4c3)cnc12` it was 1.22.
In the case of `CCNC(=O)c1cccnc1N1CCN(c2ccc(Cl)cc2)CC1`, the fold change is 0.821.
Consider `CN=C(NC)NCc1ccccc1`, for which the fold change stood at 0.571.
Still for that read-out and setting: in the case of `Cc1nsc(NC(=O)NC2Cc3ccccc3C2)n1` it was 2.05.
The same measure, in the same setting: in the case of `Cc1c(Br)c(=O)oc2c(Br)c(O)ccc12` it was 0.806; in that of `CCc1noc(Cn2cnc3sc4c(c3c2=O)CCC(C)C4)n1` (stereo not given), 1.55.
Turning to `O=c1c2nccnc2ncn1Cc1ccc2nsnc2c1`, the fold change worked out at 1.36.
For the molecule `O=c1ccn2c(n1)OC1C(O)C(CO)OC12` (stereo not given), the fold change came to 0.596.
Still for that read-out and setting: in the case of `NCC1OC(OC2C(CO)OC(OC3C(O)C(N)CC(N)C3OC3OC(CO)C(O)C(O)C3N)C2O)C(N)C(O)C1O` (stereo not given) it was 0.282; in that of `CCn1ncc(NC(=O)Cn2nc(C)c(-c3ccc(-n4cccn4)cc3)c2C)n1`, 1.42.
Same read-out and setting: under `O=S(=O)(Nc1cc(-c2cccs2)nn1-c1ccc(F)cc1)c1cccc(F)c1` stands 0.956.
Take `CN1CCC(CN(C)Cc2ccc(-c3nc(-c4ccncc4)cc(=O)[nH]3)cc2)CC1`: the fold change was 1.26.
Still for that read-out and setting: in the case of `CSc1ccccc1C(=O)N1CCc2[nH]nc(COc3ccccc3)c2C1` it was 0.435; in that of `c1ccc2c(c1)OCC(CNc1ncnc3nc[nH]c13)O2` (stereo not given), 0.972; in that of `O=C(Nc1c[nH]c2ccccc12)c1cccnc1`, 1.08.
Same read-out and setting: under `CCn1ncc2[nH]c(-c3cnn(C)c3-c3ccccc3)nc21` stands 1.89; under `Cc1cc(-c2cnn(CC(=O)Nc3ccnn3Cc3ccccc3)c2)nc(N)n1`, 0.917.
As to `Cc1cccc(C)c1OCC(=O)O`, the fold change was determined as 0.272.
In the case of `Cc1cc(=O)oc2cc(OC3OC(CO)C(O)C(O)C3O)ccc12` (stereo not given), the fold change is 0.68.
With `O=C1CN(c2ncnc3nc[nH]c23)CCN1Cc1cccc(F)c1`, the fold change amounted to 2.49.
